Rows were chosen to be rich in hits. Some 11% of all compounds tested hit in one or more screens of this group.
IMPase Li cell: qHTS Assay for Identifying the Cell-Membrane Permeable IMPase Inhibitors: Potentiation with Lithium; 210,000 tested, 0.35% active; CHO-M1 cells, IP1 TR-FRET (IP-One), carbachol + lithium; Potency, µM (highest dose often 59.4 µM), for inactives: top-dose activity, negative = IMPase inhibition, most hits filed as inhibitors; AID 1457, 2008; active = well fitted curve in the direction sought with a large enough effect; inconclusive = small, poorly fitted or top-dose-only effect, or another doubt; inactive = no such curve, though single readings can be large; an effect the other way counts as inactive or inconclusive;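 also: IP1 builds up when IMPase is blocked and the TR-FRET signal falls; potency is read from the fitted curve at half-maximal effect; plate controls were basal vehicle for no effect and high inhibitor control for full effect; nearly all actives have a fitted effect of over 50% in size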
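Lithium-sensitised IP1 accumulation assay; M1-expressing CHO cells treated 30 min at 37C with compound. Competitive antibody detection by time-resolved FRET followed a 10 min room-temperature lysis step.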
PNC inhibitor: High Content Assay for Compounds that inhibit the Assembly of the Perinucleolar Compartment; activity change (PNC), negative = inhibition, % at 10 µM; PC3M PTB-GFP, PNC prevalence imaging, 16 h; stronger effect = lower value; 140,000 tested, 3.1% active;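 active = readout at or below -70, meaning at least 70% loss of cells showing the perinucleolar compartment, a nuclear body marking cancer cells; inconclusive = readout between -30 and a set limit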;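 also: plate controls were DMSO wells for no effect and camptothecin positive control wells for full effect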
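Read-out is percentage of cells bearing a perinucleolar compartment, from automated 20x imaging of fixed, Hoechst-stained PC3M PTB-GFP cells. Cells were seeded 4 h, then exposed 16 h to compound (23 nl of library stock) in duplicate plates.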
ALDH1A1 inh: qHTS Assay for Inhibitors of Aldehyde Dehydrogenase 1 (ALDH1A1). Aldehyde dehydrogenase 1A1 (Homo sapiens), P00352. Purified ALDH1A1, NADH fluorescence, propionaldehyde substrate. Potency, µM (series often up to 75.3 µM), for inactives: at the top dose activity, negative = inhibition, most hits filed as inhibitors. 220,000 tested, 7.3% active. AID 1030, 2008;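 also: potency is read from the fitted curve at half-maximal effect; plate controls were no enzyme wells and a reference inhibitor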
HPGD block: qHTS Assay for Inhibitors of HPGD (15-Hydroxyprostaglandin Dehydrogenase). 15-hydroxyprostaglandin dehydrogenase [NAD(+)] (Homo sapiens), P15428. purified HPGD, NADH fluorescence kinetic, PGE2 substrate. Potency, µM, inactives show at the top dose activity change, negative = inhibition, hits mostly inhibitors. 150,000 tested, 4.3% active; also: potency is read from the fitted curve at half-maximal effect
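NADH formation kinetics: reaction with 30 uM PGE2 and 1 mM NAD+ (final), 20 nM enzyme, Tris-HCl pH 8 with Tween 20, after 15 min compound preincubation at room temperature. Fluorescence change, last versus first of five reads.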
IMPase inh: qHTS Assay for Identifying the Cell-Membrane Permeable IMPase Inhibitors | CHO-M1 cells, IP1 accumulation, HTRF TR-FRET ratio | AID 901, 2007 | inhibition (IP1 accumulation), % at 46.1 µM | 120,000 tested, under 10 active; active = well fitted curve in the direction sought with a large enough effect in the signal ratio, not every such curve was filed as active; inconclusive = small, poorly fitted or top-dose-only effect, or a change in a side signal; inactive = no such curve, though single readings can be large or run the other way; the % refers to the signal ratio;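 also: cells stimulated with carbachol in lithium chloride buffer; plate controls were DMSO basal wells for no effect and reference inhibitor wells for full effect; higher means more IMPase inhibition seen as more IP1 and lower FRET ratio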
Target sequence (P97697 whole entry, looked up): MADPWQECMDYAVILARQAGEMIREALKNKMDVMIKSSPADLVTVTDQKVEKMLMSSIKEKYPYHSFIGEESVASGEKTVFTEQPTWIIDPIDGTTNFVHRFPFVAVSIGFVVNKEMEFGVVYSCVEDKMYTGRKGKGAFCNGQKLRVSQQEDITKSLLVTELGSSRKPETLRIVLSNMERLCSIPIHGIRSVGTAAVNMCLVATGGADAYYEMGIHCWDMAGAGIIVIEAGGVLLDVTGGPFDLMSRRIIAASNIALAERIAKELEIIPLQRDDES
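In this qHTS, compounds (final up to 46 uM) act on CHO-M1 cells that are then activated through the M1 receptor with carbachol, in pH 7.4 buffer containing 50 mM LiCl, for 30 min. IP1 accumulation is quantified by the IP-One immunoassay.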
NPSR antag: qHTS Assay for Antagonists of the Neuropeptide S Receptor: cAMP Signal Transduction; Q6W5P4; CHO-NPSR cells, cAMP TR-FRET, antagonist mode; 220,000 tested, 1% active; Potency, µM (highest dose often 38.3 µM), for the others: at the highest dose activity change, negative = inhibition, most hits filed as inhibitors; active = well fitted curve in the direction sought with a large enough effect; inconclusive = small, poorly fitted or top-dose-only effect, or another doubt; inactive = no such curve, though single readings can be large; an effect the other way counts as inactive or inconclusive; also: potency is read from the fitted curve at half-maximal effect; nearly all actives have a fitted effect of over 50% in size
Target sequence (Q6W5P4 whole entry, looked up): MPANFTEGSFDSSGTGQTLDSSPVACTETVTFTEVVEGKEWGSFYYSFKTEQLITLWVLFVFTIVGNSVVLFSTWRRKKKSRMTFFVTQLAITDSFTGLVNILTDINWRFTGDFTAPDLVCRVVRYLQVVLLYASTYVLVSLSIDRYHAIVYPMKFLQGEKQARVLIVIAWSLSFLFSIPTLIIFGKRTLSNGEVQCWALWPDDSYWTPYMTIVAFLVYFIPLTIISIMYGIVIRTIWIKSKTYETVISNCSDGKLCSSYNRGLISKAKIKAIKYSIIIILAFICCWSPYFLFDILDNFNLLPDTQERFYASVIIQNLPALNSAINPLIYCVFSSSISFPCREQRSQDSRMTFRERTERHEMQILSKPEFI
* hit, by the source's call; ? = inconclusive; nt = not tested or not shown; [ ] = dose if it differs, or a comment. Unless noted, calls follow the shape of the dose curve; as a rule, active = well fitted inhibition curve with a large enough effect (not every such curve was filed as active); inconclusive = small, poorly fitted or top-dose-only effect, or another doubt; inactive = no such curve, though single readings can be large or run the other way. Unless noted, % is scaled to controls: 0 for no effect and ±100 for the full control effect.

SMILES	IMPase Li cell	PNC inhibitor	ALDH1A1 inh	HPGD block	IMPase inh	NPSR antag
COc1cc(NCCCCCCCN)c2ncccc2c1	20.2%	?	3.55µM*	-11.7%	13.3	17.9%[46.1 µM]
N#C/C(C(=O)c1ccccc1)=C1/SC=C(N)N1c1ccccc1	-17.3%[38.3 µM]	26.5	3.16µM*	20µM*	2.6	0.3%[46.1 µM]
CCCC(=O)c1ccc(N2CCN(C(=O)c3ccccc3Br)CC2)c(F)c1	44.5%[38.3 µM]	27.9	15.8µM*	-14.2%	?	?
COC1=C(C)C(O)=C(C(=O)/C=C/c2ccccc2)C(=O)C1(C)C	nt	nt	nt	nt	nt	-57.8%
CN(C)c1ccc(/C=[N+](\[O-])C2SC(=S)N(C)C2(C)C)cc1 (stereo not drawn)	-18.3%[38.3 µM]	18.0	0.447µM*	-25.4%	6.1	-26.9%[46.1 µM]
O=C(O)/C=C/C(=O)Nc1ccc(OCc2ccccc2)cc1	nt	nt	nt	nt	nt	9.6%
CC(=O)N(CN1C(=O)c2ccccc2C1=O)c1cccc(C)c1	5.8%[38.3 µM]	16.3	-1.7%	5.7%	2.6	-1.3%[46.1 µM]
CC(C)N1C(=O)C(Cc2nc3ccccc3c(=O)n2-c2ccccc2)c2ccccc21 (stereo not drawn)	11.2%[38.3 µM]	10.6	?	-15.4%	10.1	-29.7%[46.1 µM]
CCOC(=O)C1CCCN(C(=O)c2ccc(Cl)cc2)C1 (stereo not drawn)	5.2%	nt	-6.5%	nt	nt	10.1%
Cc1cccc(-c2nsc(SCC(=O)N3CCCC3)n2)c1	-8.1%[38.3 µM]	0.0	-8.3%	?	-1.0	-14.3%[46.1 µM]
O=C(NNC(=S)Nc1ccc(F)cc1)c1ccccc1OC(F)F	30.6%[38.3 µM]	?	?	-14.3%	2.3	-3.2%[46.1 µM]
COc1ccc(OC)c(-n2nnnc2SCC(=O)O)c1	-8.9%[38.3 µM]	31.5	-1.9%	-14.7%	3.8	-1.5%[46.1 µM]
O=C(CNC(=S)N(CCCN1CCOCC1)Cc1cccs1)NCCN1CCOCC1	6.9%	-14.3	-3.1%	-0.4%	nt	14.9%
COc1cc2[nH]c(=O)n3nc(-c4ccccc4)nc3c2cc1OC	16.3%	-100.0*	?	?	1.0	-11.2%[46.1 µM]
CCNC(=O)NC(=O)COc1ccccc1C#N	-1.7%[38.3 µM]	-25.7	-0.5%	-4.0%	-15.1	-6.8%[46.1 µM]
Cc1cccnc1N(C(=O)Nc1ccccc1)C1=NCC(C)(C)S1	5.3%[38.3 µM]	-89.1*	3.5%	-4.9%	-1.6	-1.9%[46.1 µM]
COc1cc(C)nc(N2CCCC(C(=O)Nc3cccc(Cl)c3Cl)C2)n1 (stereo not drawn)	11.6%[38.3 µM]	-86.7*	6.2%	-9.7%	0.3	-11.0%[46.1 µM]
Cc1ccc(O)c(-c2cc(-c3ccccc3[N+](=O)[O-])[nH]n2)c1	4.7%	4.1	11.1%	4.47µM*	nt	-27.2%
CC(C)(C)c1nc(Sc2ccc([N+](=O)[O-])cn2)n[nH]1	nt	nt	nt	nt	nt	2.2%
COc1ccc(NC(=O)/C(C#N)=C/c2ccc(Sc3nncn3C)c([N+](=O)[O-])c2)cc1	17.7%	nt	11.2µM*	nt	nt	-7.7%
CCC(C)C(=O)Nc1nc(-c2ccc3c(c2)NC(=O)CO3)cs1 (stereo not drawn)	-3.9%[38.3 µM]	44.9	20µM*	-26.1%	5.0	-11.6%[46.1 µM]
Cc1cc2nc(CCl)cc(=O)n2[nH]1	-3.8%	nt	-4.1%	nt	nt	9.8%
CCCCNC(=O)C1CCN(S(=O)(=O)c2cnc[nH]2)CC1	5.8%[38.3 µM]	-14.6	3.9%	0.2%	1.9	-6.8%[46.1 µM]
C/C(N)=C(/C#N)C(=O)COC(=O)c1cc(S(=O)(=O)N2CCCCC2)ccc1C	4.3%	?	-2.5%	-14.7%	-0.8	-26.5%[46.1 µM]
COc1ccc(C2=NN(C(C#N)c3ccc(OC)cc3)C(c3ccccc3)C2)cc1 (stereo not drawn)	3.5%	13.9	22.4µM*	-5.9%	-0.7	-25.8%
SMILES	IMPase Li cell	PNC inhibitor	ALDH1A1 inh	HPGD block	IMPase inh	NPSR antag
Cc1cc(NC(=O)CSc2ccc3nnc(-c4cccs4)n3n2)no1	-5.5%[38.3 µM]	-105.7*	0.9%	-13.3%	-2.6	1.9%[46.1 µM]
O=C(/C=C/c1ccccc1)NCc1ccco1	7.1%	nt	5.97µM*	nt	nt	-16.1%
Cc1cc(C)c2c(c1)/C(=N/NC(=O)c1cc(C)oc1C)CCC2	2.0%	17.9	-4.9%	-8.3%	nt	-22.9%
COc1cccc2cc(S(=O)(=O)c3ccccc3)c(=Nc3ccc4c(c3)OCCO4)oc12	-2.0%	0.0	0.6%	-17.6%	nt	-8.7%
CC1=NN(c2ccccc2)C(=O)/C1=C/c1c(O)n(-c2ccc(F)cc2)[nH]c1=O	0.5%	23.0	20µM*	-24.9%	nt	-37.1%
O=C(NCc1cccs1)c1ccc(Cl)s1	3.8%	-3.4	10.1%	15.8µM*	10.2	3.7%[46.1 µM]
O=C(NNC(=S)Nc1cccc2ccccc12)c1cccc(Br)c1	22.7%[38.3 µM]	?	4.47µM*	-19.8%	-3.1	-5.8%[46.1 µM]
Cc1ccccc1OCC(O)Cn1c(NCCN(C)C)nc2c1c(=O)n(C)c(=O)n2C (stereo not drawn)	5.3%[38.3 µM]	11.1	1.2%	-0.3%	2.3	8.4%[46.1 µM]
Cc1nnc(SCCn2c(Br)nc3c2c(=O)n(C)c(=O)n3C)s1	2.6%	?	10.4%	-0.2%	-1.3	-1.9%[46.1 µM]
C=CCN1C(c2cccc(C(F)(F)F)c2)=CS/C1=C(/C#N)c1nnc(N2CCOCC2)n1-c1ccccc1	9.2%	22.9	14.1µM*	-9.0%	nt	-38.8%
O=C(Nc1ccc(S(=O)(=O)Nc2ncccn2)cc1)c1ccccc1NS(=O)(=O)c1ccc(Cl)cc1	nt	nt	nt	nt	nt	2.8%
O=C(NCCc1ccccc1)C1CCC(CNS(=O)(=O)c2cccs2)CC1 (stereo not drawn)	-2.7%	nt	3.98µM*	nt	nt	-9.8%
CC(/C=C/c1ccccc1)=N\NC(=O)Cn1cncn1	nt	nt	nt	nt	nt	-0.8%
Cc1cccc(OCCn2c(=S)[nH]c3ccccc32)c1	16.2%	?	1.26µM*	2µM*	-4.9	-8.9%[46.1 µM]
S=c1[nH]nc(-c2cc3c(s2)-c2ccccc2CC3)o1	?	?	?	?	?	10µM*
Brc1ccc(-c2nnc3c4ccccc4nc(N4CCOCC4)n23)cc1	-2.3%[38.3 µM]	25.6	14.9%	-3.4%	2.6	5.5%[46.1 µM]
CC(C)c1ccc(-c2nnc(N)s2)cc1	-0.6%	4.4	2.2%	35.5µM*	nt	11.4%
CCOC(=O)c1c(C)oc2c1c(C=NCc1ccccn1)c(O)c1ccccc12	36.3%[38.3 µM]	-19.0	?	-20.0%	14.4	?
Cc1ccc(/C=C/C(=O)N2CCc3ccccc3C2)cc1	20.2%[38.3 µM]	7.6	0.0%	14.1µM*	4.0	-21.8%[46.1 µM]
Nc1c(C(=O)Nc2ccc(F)cc2)sc2nc(-c3cccs3)cc(C(F)(F)F)c12	nt	nt	nt	nt	-12.6	nt

Assay outcomes deposited in PubChem by National Center for Advancing Translational Sciences (NCATS).
